test system: Plasmodium falciparum; experiment: GSK_TCMDC: Inhibition of Plasmodium falciparum 3D7 in whole red blood cells, using parasite LDH activity as an index of growth. Test compounds present at 2uM; type: functional

Compared with `COc1cc2cc(-c3nc4ccccc4[nH]3)c(N)nc2cc1OC.Cl`, `O=C(NCCc1ccc(Cl)c(Cl)c1)[C@@H]1CCCN1C(=O)c1ccc(O)c(-c2ccc(Cl)c(Cl)c2)c1` is lower in Inhibition: 100% for the first, 99% for the second.

`O=C(O)C(F)(F)F.Oc1ccc(CCNc2nc(NCc3ccccc3-c3ccc(C(F)(F)F)cc3)nc(N3CCCNCC3)n2)cc1` was tested, and the Inhibition was 95%.

test system: Plasmodium falciparum; experiment: GSK_TCMDC: Inhibition of Plasmodium falciparum Dd2 in whole red blood cells, using parasite LDH activity as an index of growth. Test compounds present at 2uM; type: functional

First: CCCNC(=O)C1CCN(C(c2ccccc2)c2ccc(Cl)c(Cl)c2)CC1 (stereo not drawn)
Second: CCOc1cc(C(=O)NC2CCN(Cc3ccccc3)CC2)ccc1-c1nc2cc(Cl)ccc2[nH]1
The Inhibition of the first is higher: 90% for the first, 84% for the second.

First: c1ccc(CNc2nc(NCCc3c[nH]cn3)nc(NCc3cccc4ccccc34)n2)cc1
Second: O=C(O)C(F)(F)F.Oc1ccc(CCNc2nc(NCc3ccccc3-c3ccc(C(F)(F)F)cc3)nc(N3CCCNCC3)n2)cc1
The Inhibition of the first is lower: 1% for the first, 2% for the second.

Going from `O=C(Cc1ccc(Cl)cc1)Nc1cc(Cl)ccc1Cn1cnc(N2CCNCC2)cc1=O.O=C(O)C(F)(F)F` to `O=C(O)C(F)(F)F.OCCN1CCN(Cc2ccc(-c3ccc(-c4nc5ccccc5[nH]4)cc3)cc2)CC1`, the Inhibition rises from 2% to 58%.

First: COc1ccc2nccc([C@@H](O)CN3CCC(NCc4cn5cc(F)ccc5n4)CC3)c2c1.O=C(O)C(=O)O
Second: N#Cc1cccc(C(=O)NC2CCN(c3ccnc(Nc4ccc(F)cc4)n3)C2)c1 (stereo not drawn)
The Inhibition of the first is lower: 5% for the first, 91% for the second.

Going from `CCNC(=O)Nc1ccc(N(C)c2ccnc(Nc3ccc(CS(C)(=O)=O)cc3)n2)cc1.Cl` to `COc1cccc(C(=O)Nc2ccc(Nc3nc(C)cc(N(C)C)n3)cc2)c1OC`, the Inhibition falls from 99% to 9%.

Going from `O=C(c1cc2c(s1)-c1cccc(Cl)c1SC2)N1CCN(c2ccncc2)CC1` to `CN1CCN(c2ccc(Nc3ncc([N+](=O)[O-])c(Nc4ccccc4O)n3)cc2)CC1.O=C(O)C(F)(F)F`, the Inhibition rises from 36% to 97%.

First: O=C(C=Cc1ccc(Cl)c(Cl)c1)NCCCCCN1CCC(CCCNS(=O)(=O)c2cccc(C(F)(F)F)c2)CC1
Second: O=C(O)C(F)(F)F.O=S(=O)(NCCN1CCCC1)c1cccc(-c2cccc(CNCCc3cccs3)c2)c1
The Inhibition of the first is higher: 59% for the first, 45% for the second.

First: O=C(Nc1ccc(Br)cc1)N(CCN1CCOCC1)CC(O)COCc1ccc(Cl)c(Cl)c1.O=C(O)C(F)(F)F (stereo not drawn)
Second: CC(C)CNC(=O)c1cncc(-c2ccc(CNC3Cc4ccccc4C3)cc2)c1.O=C(O)C(F)(F)F
The Inhibition of the first is higher: 52% for the first, 37% for the second.

First: Cc1cc(Br)cnc1CCCCNC1=NC(=O)CN1C
Second: COc1ccc2ncc(Cl)c(CCN3C[C@H](CNCc4ccc5c(n4)NC(=O)CS5)[C@H](O)C3)c2n1.Cl
The Inhibition of the first is higher: 26% for the first, 16% for the second.

Compared with `c1cncc(CN2CCN(Cc3ccc(-c4ccc(-c5nc6ccccc6[nH]5)s4)cc3)CC2)c1`, `CC(CN1CCN(C)CC1)C(=O)Nc1ccc(-c2cccc(-c3nc4ccccc4[nH]3)c2)cc1` (stereo not drawn) is higher in Inhibition: 34% for the first, 81% for the second.

Going from `CCN(CC)CCN(Cc1ccc(-c2ccc(C(F)(F)F)cc2)cc1)C(=O)Cn1c(CCc2cccc(F)c2F)nc(=O)c2ccc(C(F)(F)F)cc21.O=C(O)C(O)C(O)C(=O)O` to `CS(=O)(=O)c1ccc(CNCc2ccc(-c3ccc(-c4nc5cc(C(F)(F)F)ccc5[nH]4)s3)cc2)cc1.O=C(O)C(F)(F)F`, the Inhibition rises from 55% to 98%.

Going from `CCC(CC)N1CCN(CC(=O)Nc2ccc([N+](=O)[O-])cc2C(=O)Nc2cccc(OC)c2)CC1` to `CCNc1cc(C(=O)N[C@@H](Cc2ccccc2)[C@H](O)CNC(C)(C)Cc2cccc(OC)c2)cc(N2CCCC2=O)c1.O=CO`, the Inhibition rises from 35% to 97%.

First: Br.CC(=O)Nc1nc(C)c(-c2csc(Nc3ccc(Cl)cc3)n2)s1
Second: CCN(CC)CCCN(CCCN(CC)CC)c1cc(C)nc(Nc2ccc(Cl)cc2)n1.O=C(O)C(=O)O
The Inhibition of the first is higher: 93% for the first, 7% for the second.

Compared with `COc1ccc(C2C(C(=O)Nc3ccc(C)c(F)c3)c3cc(OC)c(OC)cc3C(=O)N2C)cc1` (stereo not drawn), `COc1ccc(Cc2nc(/N=C(\N)Nc3ccccc3)ccc2OC)cc1` is higher in Inhibition: 26% for the first, 68% for the second.

First: CCOC(=O)c1cn(CC)c2cc(N3CCCCC3)c(F)cc2c1=O
Second: Cl.O=C(/C=C/c1ccc(F)cc1)NC1CCC(CCN2CCc3ccc(-n4cccn4)cc3CC2)CC1 (stereo not drawn)
The Inhibition of the first is higher: 96% for the first, 16% for the second.

First: Oc1c(C=Nn2cnnc2)sc2ccccc12
Second: Br.CC1(C)N=C(N)N=C(N)N1OCc1cccc2c1ccc1ccccc12
The Inhibition of the first is lower: 68% for the first, 97% for the second.

First: CCCCNC(=O)c1[nH]c2c(NC(=O)COc3ccccc3)cccc2c1-c1cccc(NC(=O)C(N)CO)c1 (stereo not drawn)
Second: CN(C)CCOc1cc(NC(=O)Nc2ccc(Oc3ccccc3)cc2)ccc1I.Cl
The Inhibition of the first is lower: 0% for the first, 4% for the second.

First: C=CCN1CCC(N(Cc2cccc(Oc3ccccc3)c2)C(=O)C(c2ccccc2)c2ccccc2)CC1
Second: COc1ccc(N2C(=O)c3c(c4ccccc4n3C)C2c2ccccc2O)cc1 (stereo not drawn)
The Inhibition of the first is lower: 79% for the first, 91% for the second.

First: CCCOc1cc(Cc2cnc(N)nc2N)cc(OC)c1OC
Second: COc1cc2cc(-c3nc4ccccc4[nH]3)c(N)nc2cc1OC.Cl
The Inhibition of the first is lower: 1% for the first, 100% for the second.

First: CCC1CN(CCCn2c3ccccc3c3ccccc32)C(CC)CN1.Cl (stereo not drawn)
Second: O=C(NCCc1ccc(Cl)c(Cl)c1)[C@@H]1CCCN1C(=O)c1ccc(O)c(-c2ccc(Cl)c(Cl)c2)c1
The Inhibition of the first is lower: 0% for the first, 99% for the second.

Source: ChEMBL document CHEMBL1157539, “Thousands of chemical starting points for antimalarial lead identification” (Nature, 2010)
